NPR1 antag: human Npr1 receptor antagonism; HEK293 hNpr1 GloSensor cGMP, ANP-stimulated luminescence; Potency, µM (titrated, usually from 46.3 µM), without a hit: at the top dose activity change, negative = inhibition, usual class: inhibitors; 76,000 tested, 1.6% active; calls by dose curve; also: nearly all actives have a fitted effect of over 60% in size
Target sequence (P16066 whole entry, looked up): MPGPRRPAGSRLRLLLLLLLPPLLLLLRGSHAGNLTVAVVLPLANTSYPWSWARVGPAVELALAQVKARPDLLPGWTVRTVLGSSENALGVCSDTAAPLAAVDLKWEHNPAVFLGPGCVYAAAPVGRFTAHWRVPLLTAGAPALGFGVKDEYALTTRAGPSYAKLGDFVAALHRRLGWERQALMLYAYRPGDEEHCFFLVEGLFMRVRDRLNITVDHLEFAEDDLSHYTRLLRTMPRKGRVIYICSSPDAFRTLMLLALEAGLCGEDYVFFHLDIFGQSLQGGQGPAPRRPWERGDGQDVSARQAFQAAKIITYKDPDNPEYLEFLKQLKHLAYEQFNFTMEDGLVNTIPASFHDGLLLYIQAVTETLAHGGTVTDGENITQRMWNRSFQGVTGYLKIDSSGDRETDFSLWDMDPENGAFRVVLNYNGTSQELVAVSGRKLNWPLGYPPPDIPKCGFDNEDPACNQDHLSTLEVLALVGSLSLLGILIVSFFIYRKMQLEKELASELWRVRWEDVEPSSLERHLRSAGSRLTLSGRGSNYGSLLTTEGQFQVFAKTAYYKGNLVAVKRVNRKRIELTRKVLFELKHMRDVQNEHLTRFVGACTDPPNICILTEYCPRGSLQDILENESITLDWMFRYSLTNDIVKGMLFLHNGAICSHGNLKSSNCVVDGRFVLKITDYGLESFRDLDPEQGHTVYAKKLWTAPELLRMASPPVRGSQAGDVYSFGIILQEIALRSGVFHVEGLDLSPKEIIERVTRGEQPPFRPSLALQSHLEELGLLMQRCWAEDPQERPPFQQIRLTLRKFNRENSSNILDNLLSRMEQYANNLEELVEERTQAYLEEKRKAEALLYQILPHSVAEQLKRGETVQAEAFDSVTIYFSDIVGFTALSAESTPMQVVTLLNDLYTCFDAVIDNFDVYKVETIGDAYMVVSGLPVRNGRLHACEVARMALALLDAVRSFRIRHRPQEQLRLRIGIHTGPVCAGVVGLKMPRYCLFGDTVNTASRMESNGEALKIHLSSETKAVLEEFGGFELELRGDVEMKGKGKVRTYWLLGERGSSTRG
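HEK293 cells stably expressing human Npr1 and cGMP GloSensor pGS-40F, loaded 2 h with 2% GloSensor reagent, given compound 30 min at room temperature. Luminescence read before and 20 min after 0.1 nM hNppA.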
FLuc inh: inhibitors of firefly (Photinus pyralis) luciferase. AID 1347043. Potency, µM (top dose mostly 115 µM), actives largely listed as inhibitors. 76,000 tested, 2.5% active. purified P. pyralis luciferase, luminescence, biochemical. P08659; also: nearly all actives have a fitted effect of over 65% in size
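Purified P. pyralis luciferase (10nM final) in 50mM Tris acetate pH 7.5, 10mM Mg acetate, 0.01% Tween-20, 0.05% BSA with 10uM D-luciferin and 10uM ATP. Compounds titrated qHTS. Luminescence imaged on CCD.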
HEK293 tox: cytotoxic compounds in HEK 293 cells | Potency, µM (series often up to 115 µM), without a hit: at the highest dose activity change, negative = cytotoxicity, most hits filed as inhibitors | HEK 293 viability, ATP luminescence (CellTiter-Glo), 48-72 h | AID 1345083 | 94,000 tested, 6.6% active; also: nearly all actives have a fitted effect of over 60% in size
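Read-out: CellTiter-Glo ATP luminescence. Cells: HEK 293, 250 cells/well. Exposure: 48 or 72 hr, 37 degree Celsius.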
NIH3T3 tox: kills NIH 3T3 cells; NIH 3T3 viability, CellTiter-Glo ATP luminescence, 48-72 h; Potency, µM (series often up to 96.7 µM), without a hit: top-dose activity change, negative = cytotoxicity, most hits filed as inhibitors; 94,000 tested, 4.3% active; AID 1345082; also: nearly all actives have a fitted effect of over 55% in size
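Cells were seeded at 400 per well, treated with pin-transferred compound, and kept 48 or 72 hr at 37 °C before CellTiter-Glo addition and luminescence imaging of cellular ATP.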
Starred values were filed as active, the others as inactive; [ ] = dose if it differs, or a comment. Sampled rows, rich in hits. Any-hit rate of the full collection: about 11%. Unless noted, calls follow the shape of the dose curve; as a rule, active = well fitted curve in the direction sought with a large enough effect; inconclusive = small, poorly fitted or top-dose-only effect, or another doubt; inactive = no such curve, though single readings can be large; an effect the other way counts as inactive or inconclusive. % is scaled to controls: 0 for no effect and ±100 for the full control effect; potency is read from the fitted curve at half-maximal effect.

Screening CCCNC(=O)N1CCC2(CCCCO2)CC1 returned NPR1 antag 3%, FLuc inh inactive, HEK293 tox -2% and NIH3T3 tox -3%.
For O=C(c1ccc(Cn2ccnc2)o1)N1CC[C@@H]2CN(Cc3ccccc3)[C@@H]2C1 the results were HEK293 tox 3% and NIH3T3 tox -1%.
COC(=O)[C@H](Cc1ccc(OC)cc1)NC(=O)[C@@H]1CN(C(=O)NC(C)C)CCN1S(C)(=O)=O was read as NPR1 antag -2%, FLuc inh inactive, HEK293 tox 3% and NIH3T3 tox -7%.
For CC1CCC(NC(=O)c2cc3n(n2)CC(c2ccc4c(c2)OCO4)OC3)CC1 (centres undefined) the results were NPR1 antag -9%, FLuc inh inactive, HEK293 tox 22µM* and NIH3T3 tox inconclusive.
`CC1=C[C@@H](CN)[C@H](C(C)C)C[C@H]1Cc1nc2ccc(F)cc2[nH]1` gave NPR1 antag -7%[70.6 µM], FLuc inh inactive, HEK293 tox 79µM* and NIH3T3 tox 100µM*.
Screening CCNC(=O)[C@@H]1C[C@H](N)CN1C(=O)c1c(C)nc2sccn12 returned NPR1 antag 4%, FLuc inh inactive, HEK293 tox -5% and NIH3T3 tox 2%.
`COc1ccc(-c2cnc(NC(=O)Cc3ccccc3)c3c2CCO3)cn1` gave NPR1 antag -4%[70.6 µM], FLuc inh inactive, HEK293 tox -24%[172 µM] and NIH3T3 tox inconclusive.
CCc1noc(-c2cn(C3CCN(C(=O)c4cccn4C)CC3)nn2)n1 was read as NPR1 antag -3%, FLuc inh inactive, HEK293 tox -2% and NIH3T3 tox -12%.
Screening CN1CC(=O)N(C2CCCNCC2)Cc2c1ncnc2N1CCN(Cc2ccccc2)CC1 (centres undefined) returned HEK293 tox inactive and NIH3T3 tox inactive.
CC(C)(C)c1nc(C(=O)NCCc2ccc(Cl)cc2)n2ccncc12 was read as HEK293 tox 35µM* and NIH3T3 tox inconclusive.
For Cc1nc(CN2C[C@H](C(=O)Nc3ccccc3)C[C@@H]2c2ccc(F)cc2)cs1 the results were NPR1 antag 0%[70.6 µM], FLuc inh inactive, HEK293 tox 71µM* and NIH3T3 tox inconclusive.
Screening CC(C)c1nc2c(c(-c3ccc(Cl)cc3)n1)CCN(Cc1ccsc1)CC2 returned HEK293 tox 45µM* and NIH3T3 tox inconclusive.
CNC(=O)N1C[C@@H](CN(C)C)[C@H](NC(=O)c2cc(C)cc(C)c2)C1 was read as NPR1 antag 0%, FLuc inh inactive, HEK293 tox 4% and NIH3T3 tox 4%.
C=CCOc1c(OC)ccc2c1CN(CC1CC1)C(=O)CCN2CC(O)COC(C)(C)C (centres undefined) was read as HEK293 tox inconclusive and NIH3T3 tox -33%.
Screening COCCN1CCNc2cc(-c3cc(Cl)ccc3OC)ncc2C1 returned NPR1 antag -2%[70.6 µM], FLuc inh inconclusive, HEK293 tox inconclusive and NIH3T3 tox inconclusive.
Cc1noc2c(Nc3ccc(C(N)=O)cc3)cc(-c3cccnc3)nc12 was read as NPR1 antag -8%[70.6 µM], FLuc inh inactive, HEK293 tox -9%[172 µM] and NIH3T3 tox 20µM*.
For COc1cccc(CNC(=O)Nc2cccc(-c3ccc(N4CCCCC4)nn3)c2)c1 the results were NPR1 antag 10µM*, FLuc inh 0.25µM*, HEK293 tox 32µM* and NIH3T3 tox inconclusive.
`Cn1ccc2c(C(=O)NCc3cccnc3)nc(-c3cccnc3)cc21` gave NPR1 antag -12%[70.6 µM], FLuc inh inactive, HEK293 tox -26%[172 µM] and NIH3T3 tox 25µM*.
CC(C)(C)c1nc(C(=O)NCCc2ccc(Cl)cc2)n2ccccc12 was read as HEK293 tox -24% and NIH3T3 tox inconclusive.
`N#Cc1ccc(C(=O)N2CCC3(CC2)NC(=O)N(Cc2ccc(Cl)cc2)C3=O)cc1` gave NPR1 antag inconclusive, FLuc inh inactive, HEK293 tox inconclusive and NIH3T3 tox 16µM*.
COC(=O)[C@@H]1Cc2c([nH]c3ccccc23)[C@H]2C[C@@H](NCCN(C)C)C[C@@H](c3ccc(F)cc3)N21 was read as NPR1 antag 0%, FLuc inh inactive, HEK293 tox 20µM* and NIH3T3 tox 14µM*.
Screening CCOc1ccc(C(=O)N[C@@H]2CN(c3ncccn3)C[C@H]2CO)cc1 returned NPR1 antag 0%, FLuc inh inactive, HEK293 tox -6% and NIH3T3 tox -22%.
Screening O=C1NC(=NC2CCCCC2)C2(CCN(Cc3ccc(F)cc3)C2)N1c1cc(F)cc(F)c1 (centres undefined) returned HEK293 tox inconclusive and NIH3T3 tox 32µM*.
For C[C@@H](NCc1ccc(F)cc1)c1onc(-c2ccc(Cl)cc2)c1C(=O)O the results were NPR1 antag 2%[70.6 µM], FLuc inh inactive, HEK293 tox -9%[172 µM] and NIH3T3 tox -16%[138 µM].
Screening O=C(CC1CCCCN(Cc2ccccc2)C1=O)N1CCc2ccccc2C1 (centres undefined) returned NPR1 antag -15%, FLuc inh inactive, HEK293 tox 45µM* and NIH3T3 tox inconclusive.
`COc1ccc(F)cc1-c1ccc(CN2CCC(NC(=O)c3ccccn3)C2)cc1` (centres undefined) gave HEK293 tox inconclusive and NIH3T3 tox 45µM*.
Cc1ccc(N2C(=S)N[C@H]3[C@@H](O)[C@H](O)C[C@@H](C(=O)NCc4cccs4)[C@H]32)cc1Cl was read as NPR1 antag -2%, FLuc inh inconclusive, HEK293 tox 79µM* and NIH3T3 tox inconclusive.
NC(=O)c1cccc(-c2ccc3c(n2)CN(Cc2nc4ccccc4s2)C(=O)CO3)c1 was read as NPR1 antag -21%[70.6 µM], FLuc inh inactive, HEK293 tox 79µM* and NIH3T3 tox inconclusive.
`CCOC1CCOC2(CCN(C(=O)c3ccco3)CC2)C1` (centres undefined) gave NPR1 antag 0%, FLuc inh inactive, HEK293 tox 0% and NIH3T3 tox inactive.
Screening Cc1nc(-c2ccc(F)cc2)n(CC(=O)Nc2cc(C(F)(F)F)ccc2Cl)c(=O)c1CCO returned NPR1 antag 5%, FLuc inh inactive, HEK293 tox 32µM* and NIH3T3 tox inconclusive.
CC(C)NC(=O)c1cnc2c(c1)N(C(=O)Cc1ccc(C(C)C)cc1)CCC2 was read as NPR1 antag -18%[70.6 µM], FLuc inh inactive, HEK293 tox inconclusive and NIH3T3 tox inconclusive.
For CC(C)C(=O)N1CCC2(CC1)OC(=O)N(Cc1ccccc1)C2(C)c1ccccc1 (centres undefined) the results were NPR1 antag -7%[70.6 µM], FLuc inh inactive, HEK293 tox inconclusive and NIH3T3 tox 10µM*.
CC(C)NC(=O)c1ccc2nc(-c3ccccn3)oc2c1 was read as HEK293 tox 45µM* and NIH3T3 tox inconclusive.

Assay outcomes as filed in PubChem.
